# Measured values taken from PubChem BioAssay (EPA / NIEHS).
# Results filed as inconclusive are left out. Calls of active or inactive are those of the source. Rule for the calls, unless noted: active = hit-call score of the fitted dose curve at least 0.9, where 1 is the maximum; inconclusive = response in the unintended direction; inactive = score below 0.9.
# Tests used:
# [1] = CEETOX_H295R_11DCORT_noMTC: CeeTox H295R High-throughput Steroidogenesis Assay for 11-Deoxycortisol (11DCORT), maximum tolerated concentration (MTC) filtered results only (AID 2283911; active = hit-call score of the fitted dose curve at least 0.9, where 1 is the maximum; inactive = score below 0.9); details: actives raise or lower the signal
# Procedure, shortened: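 Values carry no filtering for maximum tolerated concentration: medium from forskolin-primed (10 uM, 48 h) H295R cells after 48 h chemical exposure (0.1% DMSO) was MTBE-extracted, and 11-deoxycortisol quantified by reverse-phase HPLC-MS/MS. Fitting was bidirectional against DMSO.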
# [2] = CEETOX_H295R_OHPREG_noMTC: CeeTox H295R High-throughput Steroidogenesis Assay for OH-Pregnenolone (OHPREG), maximum tolerated concentration (MTC) filtered results only (AID 2283912; active = hit-call score of the fitted dose curve at least 0.9, where 1 is the maximum; inactive = score below 0.9); details: actives raise or lower the signal
# Procedure, shortened: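 Readout is HPLC-MS/MS quantification of 17alpha-hydroxypregnenolone released by forskolin-stimulated H295R cells over 48 h of chemical exposure, DMSO as baseline.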
# [3] = CEETOX_H295R_OHPROG_noMTC: CeeTox H295R High-throughput Steroidogenesis Assay for OH-Progesterone (OHPROG), maximum tolerated concentration (MTC) filtered results only (AID 2283914; active = hit-call score of the fitted dose curve at least 0.9, where 1 is the maximum; inactive = score below 0.9); details: actives raise or lower the signal
# Procedure, shortened: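 Analysis uses all tested concentrations, without maximum-tolerated-concentration screening by MTT. H295R cells, forskolin-primed (10 uM, 48 h), receive chemical for 48 h; hormone in medium measured by HPLC-MS/MS, with bidirectional curve fitting against DMSO.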
# [4] = CEETOX_H295R_CORTISOL_noMTC: CeeTox H295R High-throughput Steroidogenesis Assay for Cortisol, maximum tolerated concentration (MTC) filtered results only (AID 2283916; active = hit-call score of the fitted dose curve at least 0.9, where 1 is the maximum; inactive = score below 0.9); details: actives raise or lower the signal
# Procedure, shortened: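 H295R adrenal cells were pre-stimulated 48 h with 10 uM forskolin, then exposed 48 h to test chemical in 0.1% DMSO. Medium cortisol was measured by MTBE extraction and HPLC-MS/MS; bidirectional fit versus DMSO, concentrations not MTC-filtered.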
# [5] = CEETOX_H295R_CORTIC_noMTC: CeeTox H295R High-throughput Steroidogenesis Assay for Corticosterone (CORTIC), maximum tolerated concentration (MTC) filtered results only (AID 2283917; active = hit-call score of the fitted dose curve at least 0.9, where 1 is the maximum; inactive = score below 0.9); details: actives raise or lower the signal
# Procedure, shortened: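 Forskolin-stimulated (10 uM, 48 h) H295R cells are dosed 48 h with chemical in DMSO (0.1% final); corticosterone change is quantified by HPLC-MS/MS and fitted bidirectionally against DMSO, unfiltered for MTT-derived MTC.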
# [6] = CEETOX_H295R_DOC_noMTC: CeeTox H295R High-throughput Steroidogenesis Assay for DOC, maximum tolerated concentration (MTC) filtered results only (AID 2283918; active = hit-call score of the fitted dose curve at least 0.9, where 1 is the maximum; inactive = score below 0.9); details: actives raise or lower the signal
# Procedure, shortened: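 H295R cells prestimulated 48 h with 10 uM forskolin, then exposed 48 h to test chemical (0.1% DMSO final). Medium 11-deoxycorticosterone extracted with MTBE, quantified by HPLC-MS/MS; bidirectional fit versus DMSO, concentrations not MTC-filtered.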
# [7] = CEETOX_H295R_ESTRADIOL_noMTC: CeeTox H295R High-throughput Steroidogenesis Assay for Estradiol, maximum tolerated concentration (MTC) filtered results only (AID 2283919; active = hit-call score of the fitted dose curve at least 0.9, where 1 is the maximum; inactive = score below 0.9); details: actives raise or lower the signal
# Procedure, shortened: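 Readout: dansyl-derivatized estradiol quantified by LC-MS/MS in medium from H295R cells dosed 48 h (0.1% DMSO) following 48 h forskolin (10 uM) prestimulation. Gain or loss of signal fitted against DMSO; no MTC filtering applied.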
# [8] = CEETOX_H295R_PROG_noMTC: CeeTox H295R High-throughput Steroidogenesis Assay for Progesterone (PROG), maximum tolerated concentration (MTC) filtered results only (AID 2283920; active = hit-call score of the fitted dose curve at least 0.9, where 1 is the maximum; inactive = score below 0.9); details: actives raise or lower the signal
# Procedure, shortened: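 Progesterone synthesis in the human adrenal line H295R is measured by HPLC-MS/MS after 48 h chemical exposure following 48 h forskolin (10 uM) stimulation. Activity in either direction is fitted relative to DMSO.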
# [9] = CEETOX_H295R_ESTRONE_noMTC: CeeTox H295R High-throughput Steroidogenesis Assay for Estrone, maximum tolerated concentration (MTC) filtered results only (AID 2283921; active = hit-call score of the fitted dose curve at least 0.9, where 1 is the maximum; inactive = score below 0.9); details: actives raise or lower the signal
# Procedure, shortened: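 Estrone in spent medium, quantified by tandem MS following dansyl chloride derivatization, after 48 h chemical exposure (0.1% DMSO) of forskolin-prestimulated (10 uM, 48 h) H295R cells; concentrations not MTC-filtered, bidirectional fit against DMSO.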
# [10] = test system: Sodium/Iodide Symporter (NIS), SLC5A5 (gene 6528); assay: CPHEA_Stoker_NIS_Inhibition_RAIU: CPHEA's Radioactive Iodide Uptake (RAIU) Assay for Sodium/Iodide Symporter (NIS) Inhibition, Stoker and Laws Labs (AID 2283841)
# Procedure, shortened: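 HEK293T cells stably expressing human NIS (hNIS-HEK293T-EPA) were exposed to test chemicals at 0.001–100uM (0.5% final DMSO) with 125I at a final 329pM in HBSS/10mM HEPES pH 7.4. After 2 hours at room temperature and ice-cold washes, intracellular 125I was counted as CPM and normalized to DMSO wells.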
# [11] = CPHEA_Stoker_NIS_Cytotoxicity: Cytotoxicity Assessment for CPHEA's Radioactive Iodide Uptake (RAIU) Assay for Sodium/Iodide Symporter (NIS) Inhibition, Stoker and Laws Labs (AID 2283897);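 for AC50: active means loss of ATP signal versus DMSO meaning cytotoxicity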
# Procedure, shortened: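 hNIS-HEK293T-EPA human kidney cells were exposed for 2 hours at room temperature to test chemicals (0.001–100uM, 0.5% final DMSO) in HEPES-buffered HBSS, pH 7.4. Viability was read as ATP content by luciferase bioluminescence, loss of signal versus DMSO.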
# [12] = molecular target: Thyroid hormone receptor alpha (Rattus norvegicus) + Thyroid hormone receptor beta (Rattus norvegicus) (UniProt P18113+P63059); assay: TOX21_TR_LUC_GH3_Agonist_Followup: Tox21 GH3 Thyroid Hormone Receptor Agonism Luciferase Follow-Up Assay (AID 2283939)
# Procedure, shortened: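 Agonist-mode confirmatory run: 15 concentrations (5 nM to 92 uM final) on GH3 rat pituitary cells, 24 h at 37C/5% CO2, T3 as positive control. Luminescence read with ONE-Glo after 30 min.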
# [13] = molecular target: PGR (gene 5241) (UniProt P06401); assay: TOX21_PR_BLA_Followup_Antagonist_ratio: Tox21 HEK293 Progesterone Receptor (PR) Antagonism Beta-lactamase Follow-Up Assay, Ratio (AID 2283934)
# Procedure, shortened: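 Read-out: blue/green beta-lactamase FRET ratio (cleaved ch2 over uncleaved ch1), fitted relative to DMSO baseline. Cells: PR-UAS-bla HEK293T, GAL4-UAS reporter, stimulated with 1 nM R5020 final; 16 hr compound exposure, 37C.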
# [14] = TOX21_PR_BLA_Followup_Antagonist_viability: Viability Assessment in the Tox21 HEK293 Progesterone Receptor (PR) Antagonism Beta-lactamase Follow-Up Assay (AID 2283936);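 note: cells exposed to compound with R5020 agonist for 16 h; hits lower the luminescence signal meaning cytotoxicity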
# Procedure, shortened: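 PR-UAS-bla HEK293T cells in medium with 2% charcoal-stripped FBS were treated with compounds plus R5020 for 16 hr at 37C. After the beta-lactamase read, CellTiter-Glo was added to the same wells and luminescence read after 30 min at room temperature.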
# [15] = molecular target: frog Thyroid hormone Receptor alpha (TRa), thra-a (gene 397942) (UniProt P15204); assay: ATG_frTRa_XSP2: Attagene TRANS-FACTORIAL Multi-Species (XSP2) HepG2 Assay for frog Thyroid hormone Receptor alpha (TRa) (AID 2283839);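 note: AC50 reflects induction of frog TRa-driven reporter mRNA above DMSO baseline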
# Procedure, shortened: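 Reporter transcripts were measured by RT-PCR with capillary electrophoresis after 24 h dosing of HepG2 carrying transiently transfected multi-reporter units, including a chimeric frog TRa-GAL4 construct. Activity was taken as increase over DMSO vehicle.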
# [16] = molecular target: human Thyroid hormone Receptor beta (TRb), THRB (gene 7068) (UniProt P10828); assay: ATG_hTRb_XSP2: Attagene TRANS-FACTORIAL Multi-Species (XSP2) HepG2 Assay for human Thyroid hormone Receptor beta (TRb) (AID 2283840);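 note: actives raise reporter mRNA so potency reflects agonist-like gain of signal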
# Procedure, shortened: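 Activity of exogenous human TRb–Gal4 fusion measured by reporter mRNA from RT-PCR and capillary electrophoresis, 24 h after dosing transfected HepG2. 6-alpha-fluorotestosterone (3 nM) and norgestrel (1.5 nM) present. Gain-of-signal fit relative to DMSO.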
# [17] = TOX21_PR_BLA_Followup_Agonist_viability: Viability Assessment in the Tox21 HEK293 Progesterone Receptor (PR) Agonism Beta-lactamase Follow-Up Assay (AID 2283935);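 note: signal loss means lower viability so actives are cytotoxic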
# Procedure, shortened: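 Luminescent ATP quantitation (CellTiter-Glo, 30 min, room temperature) in the same wells as the beta-lactamase read, on PR-UAS-bla HEK293T cells exposed to compound for 16 hr at 37C in 2% charcoal-stripped serum.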
# [18] = molecular target: PGR (gene 5241) (UniProt P06401); assay: TOX21_PR_LUC_Followup_Antagonist: Tox21 HEK293 Progesterone Receptor (PR) Antagonism Luciferase Follow-Up Assay (AID 2283938);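 note: curve fitted upward as signal gain over DMSO baseline despite antagonist label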
# Procedure, shortened: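 Luminescence from ONE-Glo was measured 30 min after reagent addition, following 16 h exposure of HEK293-PR-A-luc cells (3,000/well, plated 5 h earlier) to DMSO-dissolved compounds at 37C; DMSO served as baseline.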
# Sequence of PGR (gene 5241) (P06401 whole entry, looked up, the tested form may be a part): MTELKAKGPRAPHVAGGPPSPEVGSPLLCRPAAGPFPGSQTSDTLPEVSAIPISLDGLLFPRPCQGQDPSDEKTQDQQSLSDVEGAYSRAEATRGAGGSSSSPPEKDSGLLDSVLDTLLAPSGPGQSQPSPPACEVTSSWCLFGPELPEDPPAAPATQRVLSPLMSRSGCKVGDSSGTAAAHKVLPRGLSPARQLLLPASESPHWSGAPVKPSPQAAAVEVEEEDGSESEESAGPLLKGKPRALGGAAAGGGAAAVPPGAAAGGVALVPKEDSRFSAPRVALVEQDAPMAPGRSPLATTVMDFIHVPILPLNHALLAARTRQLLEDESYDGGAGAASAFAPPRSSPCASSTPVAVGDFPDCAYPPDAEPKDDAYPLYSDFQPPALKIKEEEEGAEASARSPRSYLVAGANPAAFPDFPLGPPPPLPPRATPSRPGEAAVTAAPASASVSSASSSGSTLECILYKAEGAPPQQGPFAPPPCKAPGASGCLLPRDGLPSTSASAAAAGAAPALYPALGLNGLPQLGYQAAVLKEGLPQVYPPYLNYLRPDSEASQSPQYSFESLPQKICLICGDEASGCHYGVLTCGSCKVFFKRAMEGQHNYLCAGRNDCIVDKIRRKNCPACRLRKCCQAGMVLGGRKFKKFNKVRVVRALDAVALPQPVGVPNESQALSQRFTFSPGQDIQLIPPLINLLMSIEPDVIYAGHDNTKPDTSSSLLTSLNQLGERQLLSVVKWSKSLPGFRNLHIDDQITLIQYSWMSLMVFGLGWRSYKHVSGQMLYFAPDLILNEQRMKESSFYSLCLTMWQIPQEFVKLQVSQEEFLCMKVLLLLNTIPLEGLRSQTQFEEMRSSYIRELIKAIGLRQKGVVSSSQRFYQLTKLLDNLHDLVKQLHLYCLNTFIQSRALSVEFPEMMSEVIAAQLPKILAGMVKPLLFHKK
# Sequence of frog Thyroid hormone Receptor alpha (TRa), thra-a (gene 397942) (P15204 whole entry, looked up, the tested form may be a part): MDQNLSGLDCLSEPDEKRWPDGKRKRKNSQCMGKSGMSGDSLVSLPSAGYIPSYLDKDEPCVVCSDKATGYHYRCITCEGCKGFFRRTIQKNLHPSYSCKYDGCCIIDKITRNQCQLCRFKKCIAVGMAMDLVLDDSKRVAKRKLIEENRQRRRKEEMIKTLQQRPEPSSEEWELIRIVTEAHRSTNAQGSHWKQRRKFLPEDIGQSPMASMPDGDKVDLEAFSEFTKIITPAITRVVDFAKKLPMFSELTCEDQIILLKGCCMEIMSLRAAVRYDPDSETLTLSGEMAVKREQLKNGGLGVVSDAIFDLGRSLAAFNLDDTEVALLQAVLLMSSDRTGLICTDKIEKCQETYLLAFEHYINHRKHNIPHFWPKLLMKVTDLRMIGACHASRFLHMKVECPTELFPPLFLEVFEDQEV
# Sequence of Thyroid hormone receptor alpha (Rattus norvegicus) + Thyroid hormone receptor beta (Rattus norvegicus) (P63059 whole entry, looked up): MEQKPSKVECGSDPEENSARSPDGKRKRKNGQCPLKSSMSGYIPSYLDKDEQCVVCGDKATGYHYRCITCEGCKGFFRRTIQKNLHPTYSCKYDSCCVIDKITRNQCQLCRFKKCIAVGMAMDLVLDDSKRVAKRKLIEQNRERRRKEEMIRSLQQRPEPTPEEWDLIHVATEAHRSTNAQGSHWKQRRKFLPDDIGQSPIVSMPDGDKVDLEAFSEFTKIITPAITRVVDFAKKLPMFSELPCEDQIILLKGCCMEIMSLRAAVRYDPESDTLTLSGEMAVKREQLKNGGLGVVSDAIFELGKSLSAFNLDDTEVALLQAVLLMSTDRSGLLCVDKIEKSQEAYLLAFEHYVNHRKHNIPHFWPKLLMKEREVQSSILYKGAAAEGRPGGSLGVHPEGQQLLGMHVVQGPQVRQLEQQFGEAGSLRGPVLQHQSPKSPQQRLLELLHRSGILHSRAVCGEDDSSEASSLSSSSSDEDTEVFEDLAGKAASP
# Sequence of Thyroid hormone receptor alpha (Rattus norvegicus) + Thyroid hormone receptor beta (Rattus norvegicus) (P18113 whole entry, looked up): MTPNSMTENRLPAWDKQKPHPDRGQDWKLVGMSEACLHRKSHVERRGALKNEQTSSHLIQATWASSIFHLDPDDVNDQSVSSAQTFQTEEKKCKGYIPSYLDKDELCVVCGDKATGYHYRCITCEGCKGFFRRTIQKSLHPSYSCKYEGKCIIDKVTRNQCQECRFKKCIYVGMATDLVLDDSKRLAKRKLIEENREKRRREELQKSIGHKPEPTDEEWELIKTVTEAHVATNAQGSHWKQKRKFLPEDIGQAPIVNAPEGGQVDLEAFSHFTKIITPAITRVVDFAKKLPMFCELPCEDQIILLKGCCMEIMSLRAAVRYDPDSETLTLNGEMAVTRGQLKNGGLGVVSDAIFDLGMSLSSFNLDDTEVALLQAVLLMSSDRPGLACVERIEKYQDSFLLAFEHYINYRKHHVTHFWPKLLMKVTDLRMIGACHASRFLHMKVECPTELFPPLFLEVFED
# Sequence of human Thyroid hormone Receptor beta (TRb), THRB (gene 7068) (P10828 whole entry, looked up, the tested form may be a part): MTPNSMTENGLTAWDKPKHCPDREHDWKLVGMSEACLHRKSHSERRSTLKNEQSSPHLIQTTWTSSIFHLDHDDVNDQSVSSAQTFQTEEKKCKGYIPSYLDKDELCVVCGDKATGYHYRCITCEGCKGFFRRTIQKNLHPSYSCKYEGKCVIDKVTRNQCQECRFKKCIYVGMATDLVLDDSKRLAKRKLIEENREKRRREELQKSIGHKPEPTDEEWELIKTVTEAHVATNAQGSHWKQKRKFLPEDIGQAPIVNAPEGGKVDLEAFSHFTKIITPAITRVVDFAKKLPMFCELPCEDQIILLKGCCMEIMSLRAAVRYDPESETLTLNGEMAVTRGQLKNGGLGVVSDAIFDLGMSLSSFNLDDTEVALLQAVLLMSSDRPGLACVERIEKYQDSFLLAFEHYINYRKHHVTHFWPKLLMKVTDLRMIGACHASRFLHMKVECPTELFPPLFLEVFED
compound,measurement,setting,value
c1ccc2cc3ccccc3cc2c1,outcome,[1],inactive
same,outcome,[2],inactive
same,outcome,[3],inactive
same,outcome,[4],inactive
same,outcome,[5],inactive
same,outcome,[6],inactive
same,outcome,[7],inactive
same,outcome,[8],inactive
same,outcome,[9],inactive
O=S(=O)(O)CCC(F)(F)C(F)(F)C(F)(F)C(F)(F)C(F)(F)C(F)(F)F,outcome,[10],inactive
OCC(CO)(CO)CO,outcome,[10],inactive
same,outcome,[11],inactive
Cn1c(=O)c2[nH]cnc2n(C)c1=O,outcome,[12],inactive
NC(=O)N(O)[C@@H]1COc2cc(OCc3ccccc3)ccc21,outcome,[13],inactive
same,outcome,[14],inactive
Cc1nccn1-c1ccc(Sc2cccc(C3(C(N)=O)CCOCC3)c2)cc1,outcome,[10],inactive
same,outcome,[11],inactive
C=CCc1cc(S(=O)(=O)c2ccc(O)c(CC=C)c2)ccc1O,AC50,[15],1.72 µM (active)
same,AC50,[10],38.9 µM (active)
same,AC50,[11],36.8 µM (active)
COc1cc(C(C)C)c2c(c1)S(=O)(=O)N(COc1cc(=O)n3cccc(OCCN4CCCCC4)c3n1)C2=O,outcome,[10],inactive
same,outcome,[11],inactive
CC(C)c1nnc2ccc(-c3ocnc3-c3cc(F)ccc3F)cn12,outcome,[10],inactive
same,outcome,[11],inactive
CCc1ccc(O)c(C(C)(C)C)c1,outcome,[10],inactive
same,outcome,[11],inactive
c1ccc(C(O[C@@H]2CCCN(CCc3ccc4c(c3)OCO4)C2)c2ccccc2)cc1,outcome,[10],inactive
same,outcome,[11],inactive
CC(C)C(=O)Nc1ccc([N+](=O)[O-])c(C(F)(F)F)c1,AC50,[15],42.2 µM (active)
same,AC50,[16],62.4 µM (active)
same,outcome,[10],inactive
same,outcome,[11],inactive
same,AC50,[13],46.1 µM (active)
same,outcome,[17],inactive
same,outcome,[14],inactive
same,outcome,[18],inactive
CCCCOC(=O)c1ccccc1,outcome,[10],inactive
same,outcome,[11],inactive
Cn1cc[nH]c1=S,outcome,[10],inactive
same,outcome,[11],inactive
CCCCC(CC)C(=O)OCCOCCOCCOC(=O)C(CC)CCCC (configuration not stated),outcome,[10],inactive
same,outcome,[11],inactive
